Screens from PubChem BioAssay.
Compounds with a hit are over-represented: about 2.2% of the library has one in this group of screens.
aSyn UTR inh: MLPCN primary screen, SNCA 5' untranslated region | alpha-synuclein 5'UTR reporter, inhibitor activity | 0.82% of 300,000 active | inhibition, % (tested at 7.5 µM); in the data active means inhibition above about 60%;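 further: H4 neuroglioblastoma cells stably carrying SNCA 5'UTR luciferase fusion; 0% = DMSO wells and 100% = positive control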
BaF3 tox: counter-screen for JAK2V617F inhibitors: parental Ba/F3 viability inhibitors; CellTiter-Glo ATP luminescence; inhibition, % at 5.6 µM; 1.1% of 220,000 active;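 active means inhibition above a per-campaign cutoff, the mean inhibition of all tested compounds plus 3 SD, cut at about 27% in these data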;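 further: 0% = DMSO wells and 100% = JAK Inhibitor I control wells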
IEC-6 cytotox: kills IEC-6 intestinal cells in KLF5 counter-screen; IEC-6 cytotoxicity, luminescence viability; inhibition, % at 5 µM; 0.78% of 290,000 active; AID 1825; in the data active means inhibition above about 22%;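 further: 0% = plate median of test compound wells and 100% = cytotoxic reference compound wells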
KLF5 inh: suppresses KLF5 promoter-driven expression. inhibition, % at 5 µM. DLD-1 KLF5 promoter-luciferase reporter, luminescence. 0.23% of 290,000 active;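 active means inhibition above a per-plate limit of that plate's mean compound inhibition plus 3 SD, cut at about 60% in these data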;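 further: 0% = DMSO wells and 100% = LY294002 at 200 µM; higher means less KLF5 promoter-driven luciferase light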
Ba/F3 V617F tox: lowers viability of Ba/F3 cells expressing EpoR and JAK2V617F | ATP luminescence | inhibition, % at 5.6 µM | 1.1% of 220,000 active;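 active means inhibition above the campaign mean plus 3 SD over all tested compounds, cut at about 24% in these data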;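 further: cytokine-independent growth of Ba/F3 cells driven by EpoR plus mutant JAK2; 0% = DMSO-treated cells and 100% = JAK inhibitor I control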
APP 5UTR inh: APP translation inhibition. inhibition, % at 2 µM. 0.82% of 190,000 active. SH-SY5Y APP 5'UTR-luciferase reporter, luminescence;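 active means inhibition above a set limit, derived from the sample mean plus 3 SD, cut at about 45% in these data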
An asterisk follows results filed as active; · = no result given.

SMILES	aSyn UTR inh	BaF3 tox	IEC-6 cytotox	KLF5 inh	Ba/F3 V617F tox	APP 5UTR inh
COc1cc(OC)cc(C(=O)NC(=S)NNC(=O)c2cnccn2)c1	73*	4	-7	-11	-3	9
COc1ccc(OC)c2sc(N3CCc4ccccc4C3)nc12	15	14	5	-30	1	-4
COc1ccc2cc[nH]c2c1	71*	8	5	-32	-2	-4
CCCc1nc(C)cc(N2CCN(c3ccccc3)CC2)n1	-15	·	0	-30	·	·
Cc1cccn2c(=O)c3cc(C(=O)N4COCC4(C)C)n(Cc4ccccc4)c3nc12	11	·	·	·	·	·
C=CCn1c(=O)c(C(=O)NCCN(CC)CC)c(O)c2ccccc21	·	46*	6	-17	-1	-2
CCN1/C(=C/c2ccc3cc(C)ccc3[n+]2CC)Sc2ccc3sccc3c21	131*	·	·	·	·	·
CCOC(=O)C1(CCOc2ccccc2)CCN(Cc2ccc(O)c(Cl)c2)CC1	108*	·	-2	-43	·	·
N#CC(C#N)=C1C=CC=CN1/C(=C\c1ccco1)C(=O)c1ccc(-c2ccccc2)cc1	·	2	2	-15	22	92*
Cc1cccc2nc(CSc3nnc(N)s3)cn12	-33	8	1	-21	6	-3
CCOc1cccc(/C=N/NC(=O)c2cccnc2)c1O	18	·	11	94*	·	·
Cc1cc(=O)[nH]c(SCC(=O)N2CCCc3ccccc32)n1	-17	6	1	4	0	65*
COC(=O)c1ccc(COc2cccnc2[N+](=O)[O-])cc1	-29	·	6	-47	·	·
O=C(Cc1cccs1)N/N=C/c1ccccc1	-19	0	-2	-21	-4	·
S=C(Nc1ccccc1Cl)NC1CCN(Cc2ccccc2)CC1	9	9	-5	-1	2	4
CN1CCc2c(n(CC(O)CNCc3ccccc3)c3ccccc23)C1=O (stereo not drawn)	39	-6	9	14	1	-12
O=C(NC1CCSc2ccccc21)c1ccc(C(F)(F)F)cc1 (stereo not drawn)	-1	·	0	1	·	·
CCc1ccc(NC(=O)COC(=O)C2(c3ccc(Cl)cc3)CCCC2)cc1	18	4	6	-19	0	-4
O=C(Nc1ccc(-c2nc3ccccc3[nH]2)cc1)C1CCCO1 (stereo not drawn)	77*	22	10	-43	15	-180
CCCC(c1nnnn1CC1CCCO1)N1CCN(c2cc(Cl)ccc2C)CC1 (stereo not drawn)	22	31*	0	-6	-6	-13
CCCCCCCCCCCCCCCCn1cc[n+](CC(C)=O)c1	·	75*	2	2	68*	20
CCOc1ccc(N2C(=O)CCC2=O)cc1	17	0	0	-30	-4	-12
CC(c1ccccc1)n1c(S(=O)(=O)O)nc2ccccc21 (stereo not drawn)	2	58*	0	-16	1	0
CCC(C)Nc1c2c(nc3c(-c4ccccc4)c(C)nn13)CCC2 (stereo not drawn)	35	7	-3	14	-1	-1
Cc1ccc(-c2nc3cc(NC(=O)C(C)C)ccc3o2)cc1	-7	28*	-1	-230	0	-147
SMILES	aSyn UTR inh	BaF3 tox	IEC-6 cytotox	KLF5 inh	Ba/F3 V617F tox	APP 5UTR inh
O=C(Nc1ccc(Cl)c(S(=O)(=O)N2CCOCC2)c1)c1cn2ccccc2n1	-19	4	2	8	3	26
Cc1cc(C)c2c(=O)[nH]c(SCC(=O)N3CCCCC3)nc2n1	-10	37*	5	7	37*	25
COc1ccc2cc1Oc1ccc(cc1)C[C@H]1c3c(cc4c(c3Oc3cc5c(cc3OC)CCN(C)[C@@H]5C2)OCO4)CCN1C	109*	·	·	·	·	·
O=C(Oc1nsnc1N1CCOCC1)c1ccccc1	-8	6	2	-13	1	53*
CC(NS(=O)(=O)c1ccc2c(c1)C(=O)c1cc(S(=O)(=O)NC(C)C(=O)O)ccc1-2)C(=O)O (stereo not drawn)	3	·	-3	-12	·	·
O=C(N1CCOCC1)N1CCN(S(=O)(=O)c2cccc([N+](=O)[O-])c2)CC1	4	·	2	-17	·	·
COc1cc(C(=O)Oc2ccccc2/C=N/NC(=O)c2ccc(C)c(Cl)c2)cc(OC)c1OC	84*	3	1	-7	-1	50*
Brc1ccc(C=Nc2ccc(Nc3ccccc3)cc2)s1	13	8	7	4	2	45*
Cc1csc2nc(CN3CCN(CC(=O)N(C)C)CC3)cc(=O)n12	-1	·	-4	0	·	·
COc1ccccc1CNC(=O)C1CC(c2ccccc2F)=NO1 (stereo not drawn)	-4	·	·	·	·	·
O=C1C(=C2SCCCS2)CC/C1=C\c1ccc(F)cc1	119*	1	3	-82	1	-49
CCCC1(CCC)C(=O)NC(=NCCc2ccc(OC)c(OC)c2)NC1=O	4	2	6	9	-1	6
COc1ccc(OCc2cccc(C(=O)NN)c2)cc1	67*	5	7	-58	1	-80
CCC(CO)NC1=C([N+](=O)[O-])C(=O)CC(C)(C)C1 (stereo not drawn)	2	7	-3	-5	4	-2
C[C@@H]1NC(=O)N(c2ccc(F)cc2)C1=O	-7	·	2	-24	·	·
COc1ccc(Nc2cc(C)nc3ncnn23)c(OC)c1	1	-2	2	-2	-4	-4
COc1ncnc(OC)c1S(=O)(=O)Nc1ccc(C(F)(F)F)cc1	13	·	-2	-24	·	·
Cc1ccc(C2CC(C(F)(F)F)n3nc(C(=O)NCc4c(C)nn(C)c4C)c(Cl)c3N2)cc1 (stereo not drawn)	2	55*	1	-11	44*	-5
COc1cc(C(=O)NCC(c2ccc(F)cc2)N2CCOCC2)ccc1OCc1ccccc1Cl (stereo not drawn)	14	·	·	·	·	·
O=[N+]([O-])c1ccc(N/N=C/c2ccc[nH]2)cc1	·	33*	6	5	60*	65*
O=C(CSc1n[nH]c(-c2ccccn2)n1)Nc1cccc(Cl)c1	86*	·	-1	59	·	·
COc1ccc(/C=N/n2cnn(Cc3ccccc3Cl)c2=S)cc1	14	2	-4	-22	-2	80*
O=C1CC2c3ccccc3C1C1C(=O)N(CCO)C(=O)C21 (stereo not drawn)	18	6	-7	12	0	-5
COc1cc(NC(=O)c2n[nH]c(=O)c3ccccc23)cc(OC)c1	2	-11	3	-5	-1	·
COc1cc(OC)cc(C(=O)N/N=C/c2ccc(OC)c(COc3ccc4ccccc4c3)c2)c1	5	5	5	4	2	56*
Fc1ccccc1Cn1c2[n+](c3ccc(C(F)(F)F)cc31)CCCCC2	0	33*	1	-20	15	-20
